HCMV antiviral = human cytomegalovirus inhibition; HFF cells, HCMV-luciferase reporter, 72 h; hits give low values; activity change, negative = inhibition, % at 57.5 µM; hit rate 4.5% among 410,000; AID 1259415; in the data active means activity change below about -60%; inconclusive means no clear call, values can overlap the other calls; inactive means above about -39%; further: on the % scale 0 is the no-effect control and ±100 the full control effect
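HFF cells seeded 16 h at 37C, treated with compounds, infected with luciferase-reporter HCMV at MOI 1 PFU/cell; luciferase read at 72 h post infection, normalized to buffer-only and Salinomycin controls.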
Cycloheximide cs = affects cycloheximide protein synthesis inhibition readout, counter-screen | cell reporter, cycloheximide protein synthesis inhibition counterscreen | max response, % | hit rate 12% among 300,000 | AID 2314; in the data active means max response mostly above about 13%, no sharp cut-off; inactive means mostly below about 14%; further: read at 38.3 µM for the half of the compounds with a filed dose; 0% is about no effect
Pf growth 96h = P. falciparum growth inhibition at 96 hour, primary screen for plastid delayed-death inhibitors. hit rate 6.9% among 320,000. P. falciparum luciferase reporter growth, 96 h. Potency, µM (titrated, usually from 28.7 µM), without a hit: top-dose activity change, negative = inhibition, usual class: inhibitors; further: potency means the concentration at half of the fitted maximal effect; on the % scale 0 is the no-effect control and ±100 the full control effect
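Two-generation exposure (96 h) targets delayed-death phenotype. Reporter parasites carrying integrated firefly luciferase, in red cells at 2% hematocrit and 0.05% parasitemia final, kept at 37 C, 5% CO2; luminescence loss indicates inhibition.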
Shiga toxin inh = blocks Shiga toxin action in Vero cells; Vero cells, Shiga toxin protein synthesis inhibition reporter; inhibition, % at 38.7 µM; hit rate 9.2% among 290,000; AID 2315; in the data active means inhibition mostly above about 28%, no sharp cut-off; inactive means mostly below about 43%; further: 0% is about no effect
HCV inh = blocks hepatitis C virus. Huh7.5.1 HCVcc-Cre infection, luciferase reporter, 44 h. Potency, µM (titrated, usually from 41.8 µM), for inactives: at the highest dose activity change, negative = inhibition, hits mostly inhibitors. hit rate 3.4% among 340,000. AID 651820; further: potency means the concentration at half of the fitted maximal effect; on the % scale 0 is the no-effect control and ±100 the full control effect
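After 44 h co-culture of compound, cells and HCVcc-Cre (~0.5 moi), substrate is added for 15 min at room temperature and luciferase measured over 15 sec. Cells were seeded at 1,000/well and pre-cultured 4 h.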
Pf growth 48h = inhibits P. falciparum growth in the first generation, 48 h; hit rate 5.9% among 310,000; AID 504832; P. falciparum luciferase growth in erythrocytes, 48 h; Potency, µM (series often up to 28.7 µM), for inactives: top-dose activity change, negative = inhibition, actives largely listed as inhibitors; further: potency means the concentration at half of the fitted maximal effect; on the % scale 0 is the no-effect control and ±100 the full control effect
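Luciferase-expressing parasites in RBCs, 2% Hct / 0.1% parasitemia final; RPMI 1640 + 0.5% Albumax; 37 C, 5% CO2, one generation; luminescence read-out, lower signal = inhibition.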
An asterisk follows results filed as active; i = inactive; ? = inconclusive; · = no result shown; [ ] = another dose, or the depositor's remark. An excerpt weighted towards active compounds, which were near 21% of everything screened. Unless noted, the call rests on the fitted dose curve; in most records, active means well fitted inhibition curve with a large enough effect; inconclusive means small, poorly fitted or top-dose-only effect, or another doubt; inactive means no such curve, though single readings can be large or run the other way.

SMILES	HCMV antiviral	Cycloheximide cs	Pf growth 96h	Shiga toxin inh	HCV inh	Pf growth 48h
CN(Cc1cccnc1)C(=O)c1ccc2nc(Cc3ccccc3F)oc2c1	-38.3	42.8*	24.5%	61.1*	-12.1%	14.0%
O=C(Nc1ccccc1F)c1cc(S(=O)(=O)N2CCOCC2)cs1	42.5	-3.5	58.3%	-13.1	·	?
O=C(CNc1ccc(F)cc1)c1ccccc1	0.7	23.1*	-22.0%	52.2	-10.1%	?
CCN(CC)C(=O)n1c(Cc2ccccc2)nc2ccccc21	-6.2	-0.9	?	27.0	6.2%	-19.0%
COc1ccc(N(C)S(=O)(=O)c2cccc(C(=O)Nc3ccc(OC)nc3)c2)cc1	-67.6*	-1.8	?	-1.4	?	-39.3%
Cc1csc2nc(COC(=O)c3cccc(NC(=O)COc4ccc(Cl)cc4)c3)cc(=O)n12	26.8	·	·	·	·	·
CC(C)C[C@H](NC(=O)[C@H](Cc1ccccc1)NC(=O)CNC(=O)[C@H](CCC(=O)O)NC(=O)[C@H](CCCNC(=N)N)NC(=O)[C@H](C)NC(=O)[C@H](C)NC(=O)[C@@H](N)CC(=O)O)C(=O)N[C@@H](CC(=O)O)C(=O)N[C@H](C(=O)N[C@@H](CC(C)C)C(=O)N[C@H](C(=O)N[C@H](C(=O)N[C@@H](CC(C)C)C(=O)N[C@@H](Cc1cnc[nH]1)C(=O)N[C@@H](CCCNC(=N)N)C(=O)N[C@@H](C)C(=O)NCC(=O)N[C@@H](C)C(=O)N[C@@H](CCCNC(=N)N)C(=O)O)C(C)C)C(C)C)[C@@H](C)O	·	-4.4	·	13.7	·	·
COCCOC(=O)N/C=C\c1nc2ccccc2c(=O)[nH]1	21.4	-2.5	-1.0%	22.3	4.0%	44.5%
COc1cc(OC)cc(C(=O)Nc2ccc(C(=O)NCC3CCCO3)cc2)c1 (stereo unspecified)	-26.4	-0.9	?	-10.3	?	?
CCCCNC(=O)CS(=O)Cc1nc(-c2cccs2)oc1C (stereo unspecified)	73.7	-6.5	8.28µM*	-22.0	10.5%	·
O=C(N/N=C/c1cccnc1)c1cc(O)c(O)c(O)c1	-27.4	-1.0	19.3%	2.2	-2.6%	0.0%
COc1ccccc1N1CCN(C(=O)Cn2cnc3sc(C)c(S(=O)(=O)N4CCC(C)CC4)c3c2=O)CC1	11.6	·	·	·	·	·
COc1ccccc1CNC(=O)CCCn1c(=O)c2ccccc2n(Cc2ccccc2C#N)c1=O	-3.1	·	·	·	·	·
CCCCCC/C=C1\CC(C(=O)OCC)Oc2ccccc21 (stereo unspecified) (tested in a mixture with another compound)	·	2.6	·	i	·	·
CCOc1ccc(-c2nc(CSc3nnc(C)s3)cs2)cc1OC	151.7	37.1*	·	89.2*	?	26.3%
Cc1cccc(NC(=O)c2sc3nc4c(cc3c2N)CCCCCC4)c1C	-82.0*	·	·	·	·	·
COc1ccc(-c2cc(-c3ccc(F)cc3)nc3c2COc2ccc(F)cc2-3)cc1	32.8	·	·	·	·	·
O=C(CC1C(=O)NCCN1Cc1ccccn1)NCCc1ccccc1F (stereo unspecified)	?	15.0	?	36.2*	15.9%	4.65µM*
Clc1ccc(-c2csc(NNC3=NCCCCC3)n2)cc1	-21.0	26.0*	?	17.7	-22.8%	?
O=C(NC1CCCc2ccccc21)C1CCC(CNc2c(N3CCOCC3)c(=O)c2=O)CC1 (stereo unspecified)	23.4	-0.8	10.4µM*	-5.5	17.7%	20.4%
O=C(c1cc(=O)[nH]c2ccccc12)N(Cc1nnc(-c2ccccc2Cl)o1)C1CC1	-5.0	·	?	·	6.0%	?
COc1ccc(NC(=O)CCC(=O)N2CCOCC2)c([N+](=O)[O-])c1	30.0	8.0	-0.8%	-17.9	14.5%	-0.7%
CCCCc1nc2cc(C(=O)NCCc3c(C)n[nH]c3C)ccc2o1	-4.3	·	·	·	-8.9%	·
CCOC(=O)c1c(NC(=O)COC(=O)c2ccc(O)cc2)sc(C(=O)NC)c1C	0.0	·	·	·	?	·
O=C(Nc1ccc(NC(=O)c2ccc(Br)cc2)c(Cl)c1)c1ccc(Br)cc1	7.5	·	·	·	·	·
CC(C)Cn1c(=O)c(C(=O)Nc2ccccc2S(N)(=O)=O)c(O)c2ccccc21	-24.2	8.4	-3.1%	10.6	?	2.0%
CC(=O)c1ccc(NC(=O)CSc2nccn2C)cc1	48.0	11.0*	138.7%	65.6*	27.0%	76.4%
CCOC(=O)CCSc1nc(C)c2cc(OC)ccc2n1	-3.0	51.2*	443.3%	79.9*	-19.8%	313.5%
